Measured values from PubChem BioAssay (Tox21).
Inconclusive results are not listed. Activity calls are given as the source filed them. The call rests on the fitted dose curve.

How the values were obtained:
[1] = molecular target: Acetylcholinesterase (Homo sapiens) (UniProt P22303); experiment: Acetylcholinesterase (AChE) small molecule antagonists: colormetric cell-based qHTS assay (AID 1347395); further: nearly all actives have a fitted effect of over 30% in size
Procedure, shortened: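 After overnight attachment at 37 C, SH-SY5Y cells get 30 min compound exposure; detection cocktail (acetylthiocholine, DTNB) then incubates 90 min at 37 C, and absorbance reflects AChE-generated thiocholine.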

[2] = molecular target: Acetylcholinesterase (Homo sapiens) (UniProt P22303); experiment: Acetylcholinesterase (AChE) small molecule antagonists: enzyme-based qHTS assay (AID 1347397); conditions: Potency: AChE enzyme activity inhibition; outcome: AChE enzyme activity inhibition; further: nearly all actives have a fitted effect of over 55% in size
Procedure, shortened: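 Compound or DMSO vehicle was pin-transferred onto recombinant human AChE (50 mU/mL as dispensed) and left 30 min at room temperature. Acetylthiocholine with DTNB then started the reaction, read colorimetrically 10 min later.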

[3] = molecular target: Acetylcholinesterase (Homo sapiens) (UniProt P22303); experiment: Acetylcholinesterase (AChE) small molecule antagonists: fluorescence cell-based qHTS assay (AID 1347398); conditions: Potency: AChE activity; outcome: AChE activity; further: nearly all actives have a fitted effect of over 50% in size
Procedure, shortened: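 Using neuroblastoma SH-SY5Y cells as the enzyme source, test chemicals are preincubated 30 min at 37 C; AChE-driven acetylthiocholine cleavage is then quantified by thiocholine-dependent Thiolite Green fluorescence after 40 min at room temperature.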

[4] = molecular target: Acetylcholinesterase (Homo sapiens) (UniProt P22303); experiment: Acetylcholinesterase (AChE) small molecule antagonists: enzyme-based qHTS assay with human liver microsomes (AID 1347399); conditions: Potency: qHTS inhibition; outcome: qHTS inhibition; further: nearly all actives have a fitted effect of over 60% in size
Procedure, shortened: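 Recombinant human AChE (50 mU/mL in the enzyme mix) and human liver microsomes (0.25 mg/mL final) were preincubated with compound and NADPH (0.25 mg/mL final) for 30 min at 37 C. Acetylthiocholine/DTNB was then added; thiocholine was read colorimetrically after 10 min at room temperature.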
On the % scale 0 is the no-effect control and ±100 the full control effect.

Sequence of Acetylcholinesterase (Homo sapiens) (P22303 whole entry, looked up): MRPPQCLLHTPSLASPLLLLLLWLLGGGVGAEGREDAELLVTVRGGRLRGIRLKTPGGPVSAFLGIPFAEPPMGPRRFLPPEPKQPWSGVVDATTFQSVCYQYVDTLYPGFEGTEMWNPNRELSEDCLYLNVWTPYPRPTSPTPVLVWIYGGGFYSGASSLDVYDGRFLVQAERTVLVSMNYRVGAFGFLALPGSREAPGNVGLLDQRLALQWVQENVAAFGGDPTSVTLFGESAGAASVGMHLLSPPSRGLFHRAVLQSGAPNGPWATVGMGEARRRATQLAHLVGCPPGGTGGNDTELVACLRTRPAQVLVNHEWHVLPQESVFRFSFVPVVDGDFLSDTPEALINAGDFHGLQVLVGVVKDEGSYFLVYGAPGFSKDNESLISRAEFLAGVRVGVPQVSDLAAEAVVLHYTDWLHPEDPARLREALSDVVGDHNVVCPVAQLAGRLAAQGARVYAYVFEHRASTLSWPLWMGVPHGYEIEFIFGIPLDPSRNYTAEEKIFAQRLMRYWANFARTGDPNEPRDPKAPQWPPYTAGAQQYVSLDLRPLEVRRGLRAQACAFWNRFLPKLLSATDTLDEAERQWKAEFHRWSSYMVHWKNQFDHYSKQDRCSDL

CCN(CC)C(C)=O
inactive: Potency [1] | Potency [2] | Potency [3] | Potency [4]

Oc1ccc2c(c1)Cc1ccccc1-2
inactive: Potency [1] | Potency [2] | Potency [3] | Potency [4]

COc1ccc(OC)c(OC)c1
inactive: Potency [1] | Potency [2] | Potency [3] | Potency [4]

CC1=NN(c2cccc(S(=O)(=O)O)c2)C(=O)C1
inactive: Potency [1] | Potency [2] | Potency [3] | Potency [4]

Cc1cc(=O)c2c(O)c3c(O)cc(=O)c4c3c3c(cc(O)c1c23)C(C)(C)C=4O
inactive: activity, negative = inhibition [1] 0.337% [at 23.6 µM] | activity change, negative = inhibition [2] 2.31% [at 23.6 µM] | activity change, negative = inhibition [3] 7.09% [at 23.8 µM] | activity change, negative = inhibition [4] 0.168% [at 23.6 µM]

CC[C@@]1(O)C(=O)OCc2c1cc1n(c2=O)Cc2c-1nc1ccccc1c2/C=N/OC(C)(C)C
inactive: Potency [1] | Potency [2] | Potency [3] | Potency [4]

NCC1(Cc2noc(=O)[nH]2)CCCCC1
inactive: Potency [1] | Potency [2] | Potency [3] | Potency [4]

CCC(=O)CC
inactive: Potency [1] | Potency [2] | Potency [3] | Potency [4]

C=CCOc1ccccc1OCC(O)CNC(C)C (centres undefined)
inactive: outcome [1] | outcome [2] | outcome [3] | outcome [4]

CCOC(=O)c1cnc2c(cnn2CC)c1NN=C(C)C
inactive: Potency [1] | Potency [2] | Potency [3] | Potency [4]

O=C(c1ccccc1)C1CCC1
inactive: Potency [1] | Potency [2] | Potency [3] | Potency [4]

FC1(F)C(F)(F)C(F)(F)C2(F)C(F)(C1(F)F)C(F)(F)C(F)(F)C1(F)C(F)(F)C(F)(F)C(F)(F)C(F)(F)C12F (centres undefined)
inactive: Potency [1] | Potency [2] | Potency [3] | Potency [4]

O=c1c(O)c(-c2ccc(O)cc2O)oc2cc(O)cc(O)c12
inactive: Potency [1] | Potency [2] | Potency [3] | Potency [4]

CCCCCCCCCI
inactive: Potency [1] | Potency [2] | Potency [3] | Potency [4]

CC(C)Cn1cnc2c(N)nc3ccccc3c21
inactive: activity, negative = inhibition [1] -1.3% [at 23.6 µM] | activity change, negative = inhibition [2] -0.415% [at 23.6 µM] | activity change, negative = inhibition [3] -8.86% [at 23.8 µM] | activity change, negative = inhibition [4] 1.68% [at 23.6 µM]

CCCSS/C(CCO)=C(\C)N(C=O)Cc1cnc(C)nc1N
inactive: Potency [1] | Potency [2] | Potency [3] | Potency [4]

CCN1CCOCC1
inactive: Potency [1] | Potency [2] | Potency [3] | Potency [4]

Cc1cc(CC(=O)O)c(C)n1-c1ccc(Cl)cc1
inactive: Potency [1] | Potency [2] | Potency [3] | Potency [4]

COC(=O)c1ccccc1Cl
inactive: Potency [1] | Potency [2] | Potency [3] | Potency [4]

C=CC(C)(CCC=C(C)C)OC(=O)C(C)C (centres undefined)
inactive: Potency [1] | Potency [2] | Potency [3] | Potency [4]

Nc1ccc(C(=O)O)c(O)c1
inactive: Potency [1] | Potency [2] | Potency [3] | Potency [4]
